Rows were chosen to be rich in hits. Some 2.2% of all compounds tested hit in one or more screens of this group.
Myeloid diff MLP: myeloid differentiation induction | ER-HoxA9 myeloid progenitors, lysozyme-GFP differentiation, flow cytometry | calls only at 10 µM | 360,000 compounds, 1% hits;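 active = normalized GFP-positive differentiation at or above the plate's own cutoff, the solvent-only control mean plus 3 SD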;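 also: cells exposed to compound for four days before flow analysis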
RTF Ca sens act: cardiac RTF calcium sensitization | IANBD-labeled TnC RTF fluorescence at EC20 calcium; 0% EC20 calcium, 100% full calcium | 340,000 compounds, 0.24% hits | activation, % at 7.2 µM | AID 493008;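 active = activation above the mean over all tested compounds plus 3 SD, cut at about 30% in these data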;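 also: rise in fluorescence read as greater calcium sensitivity of cardiac thin filaments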
Cardiac RTF inh: cardiac RTF calcium desensitization; P19429+P45379; 340,000 compounds, 0.12% hits; inhibition, % at 7.15 µM; IANBD-labeled cardiac RTF, Ca2+ fluorescence;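 active = inhibition above the mean inhibition of all tested compounds plus 3 SD, cut at about 17% in these data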;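 also: assay run at fixed EC70 calcium of 1.6 mM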
CRFBP-R2 block: blocks CRF-induced signaling of the CRF-BP/CRF-R2 complex. HEK293 CRF-R2/CRF-BP, CRF-induced calcium fluorescence. inhibition, % at 11.8 µM. 350,000 compounds, 0.59% hits. AID 588475;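 active = inhibition of the ligand-induced calcium signal above about 50% at the single tested concentration, limit read from the data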
CRFBP-R2 agonist: agonists of human CRF-binding protein/CRF-R2 receptor complex; 350,000 compounds, 0.46% hits; activation, % at 13.2 µM; HEK293 CRF-R2/CRF-BP, calcium dye fluorescence (FLIPR); percent of saturating CRF peptide response; AID 588473;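 active = activation of at least 50%, plus an integration ratio under a set limit after plate pattern correction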;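 also: plate controls were neutral control wells without compound for no effect and CRF at EC100 for full effect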
Myeloid diff CP1: myeloid differentiation induction; shares compounds with Myeloid diff MLP; ER-HoxA9 myeloid progenitors, GFP/Mac1 double-positive flow; calls only; 2,300 compounds, 2% hits; AID 651706;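 active = share of green or green-and-red cells above 9 and 9% in run 1 or 4 and 3% in run 2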
GFP autofluor: counter-screen for myeloid differentiation promoters: compound fluorescence | shares compounds with Myeloid diff MLP | ER-HoxA9 myeloid progenitors, no estrogen, GFP autofluorescence flow cytometry; vehicle wells 0%, positive control 100% | 2,300 compounds, 7.4% hits | fluorescence response, % (test concentration not listed);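 active = over 5% cells positive for green fluorescent reporter, or over 2% positive for both it and APC stain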;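 also: range taken on the double positive population between DMSO and positive control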
* = called active by the depositor; i = inactive; . = no result shown; + = active, no number.

SMILES	Myeloid diff MLP	RTF Ca sens act	Cardiac RTF inh	CRFBP-R2 block	CRFBP-R2 agonist	Myeloid diff CP1	GFP autofluor
CC1(c2nnnn2-c2ccc3c(c2)OCCO3)CCC(=O)N1C1CC1 (stereo not drawn)	i	.	.	.	.	.	.
COCCNC(=O)c1c(N)n(CCC2=CCCCC2)c2nc3ccccc3nc12	i	2	-6	-16	15	i	0
CCOc1ccc(-n2c(COc3ccc(C)cc3)nnc2SCC(N)=O)cc1	i	-3	2	-12	-1	i	0
COc1ccc2c(c1)-c1ccccc1S(=O)(=O)N2C(C)=O	i	14	-7	-1	-3	i	0
CCOC(=O)C(=CNc1nc(-c2ccccc2)c(C(=O)Nc2ccc(-c3ccccc3)cc2)s1)C(=O)OCC	i	3	-5	-12	5	.	.
O=c1[nH][nH]cc1C=Nc1ccccc1O	+	3	4	-7	0	+	0
CCOC(=O)[C@]12CCC=C1N(Cc1ccc(Cl)cc1Cl)C(=O)[C@H](CC(=O)NCC13CC4CC(CC(C4)C1)C3)C2	i	.	.	.	.	.	.
Cc1cc2cc(CN(CC3CCCO3)C(=S)Nc3ccccc3)c(=O)[nH]c2cc1C (stereo not drawn)	+	2	-5	9	-1	i	5
CS(=O)(=O)NNC(=O)Cn1nnc(-c2ccc(OCc3ccccc3Cl)cc2)n1	i	4	3	-6	0	.	.
COc1cc(NS(=O)(=O)c2ccc(NC(=S)NC(=O)/C=C/c3ccc(OC)c(OC)c3)cc2)ncn1	i	-6	-4	-20	-5	.	.
CCOC(=O)/C(C#N)=C\c1ccc(O)c(OC)c1	i	-5	-2	3	0	.	.
O=C(NCCNS(=O)(=O)c1cccc(C(F)(F)F)c1)c1cc(OCC(F)(F)F)ccc1OCC(F)(F)F	i	-2	7	5	2	i	0
COc1ccc(CC(C)NCC(O)c2ccc(O)c(NC=O)c2)cc1 (stereo not drawn)	i	-5	5	23	6	.	.
CCOC(=O)[C@]12CCCC=C1N(Cc1ccco1)C(=O)[C@H](CC(=O)NCC1CCCCC1)C2	i	.	.	.	.	.	.
O=C(NCc1ccccc1Cl)C1CCCN(S(=O)(=O)c2cccc3nsnc23)C1 (stereo not drawn)	i	3	-4	15	0	i	0
CN(c1ccc(C(=O)NCc2ccc3c(c2)OCO3)cc1)S(C)(=O)=O	i	-7	-7	-4	-3	.	.
O=C(O)c1ccc(Nc2ncnc3scc(-c4ccccc4)c23)cc1	+	7	2	-9	-2	i	0
Clc1cccc(Cl)c1C1Nc2cccc3cccc(c23)N1	+	4	0	1	10	i	0
O=C(c1ncn(Cc2ccccc2)c1C(=O)N1CCc2ccccc2C1)N1CCc2ccccc2C1	i	2	-12	-21	12	.	.
COc1ccc(-c2nnc(SCC(=O)N3CCN(c4ccccc4)CC3)o2)cc1OC	i	3	0	-11	-2	.	.
CCOc1ccccc1C(=O)Nn1c(C2CCC2)nc2ccccc2c1=O	+	9	-6	-25	-2	i	0
c1ccc2c(c1)NCCS2	+	13	-14	-1	-1	i	0
Cc1ccc(S(=O)(=O)N2CCN(S(=O)(=O)c3ccc(C)cc3)C3OCCOC32)cc1 (stereo not drawn)	i	3	-10	9	7	i	0
COc1ccc(NC(=O)CN2CCN(c3nc(-c4cccc(OC)c4)cs3)CC2)cc1	i	0	-7	-29	-1	.	.
CC(=O)Oc1cccc2c1C(=O)C1CC=CC(OC(C)=O)C1C2=O (stereo not drawn)	i	9	-5	13	0	.	.
SMILES	Myeloid diff MLP	RTF Ca sens act	Cardiac RTF inh	CRFBP-R2 block	CRFBP-R2 agonist	Myeloid diff CP1	GFP autofluor
COc1ccccc1OCC(=O)Nc1ccc(S(=O)(=O)N2CCCC2)cc1	i	-4	3	-5	1	.	.
Cc1cc(NC(=O)c2cc(-c3ccc4c(c3)OCO4)on2)n(-c2ccccc2)n1	+	3	-7	8	0	i	0
Cc1ccc(S(=O)(=O)c2c(N)n(Cc3ccco3)c3nc4ccccc4nc23)cc1C	i	12	-22	-39	48	.	.
CC(C)C1Oc2ccccc2N(CC(=O)NCCCN2C(C)CCCC2C)C1=O (stereo not drawn)	i	-2	-8	-17	4	.	.
COc1cccc(C(C)(O)c2nc(-c3ccc(F)cc3OC)cs2)c1 (stereo not drawn)	i	.	.	.	.	.	.
CCN1CCN(CCCNC(=O)CS(=O)(=O)Cc2nc(-c3cccc(OC)c3)oc2C)CC1	i	3	-5	2	0	i	1
O=C(CCNC(=O)c1ccc(Br)cc1)Nc1ccccc1N1CCOCC1	i	-3	-12	0	-1	i	0
O=C(O)c1ccc(N2CCCCS2(=O)=O)cc1	i	-3	-2	16	-3	.	.
COc1ccc(S(=O)(=O)N(c2onc(C)c2Cl)S(=O)(=O)c2ccc(OC)cc2)cc1	i	-3	-2	51*	-2	i	0
Cc1cccc(N2C(=O)C(O)=C(C(=O)c3cccs3)C2c2ccc(F)cc2)n1 (stereo not drawn)	i	-6	-2	18	0	.	.
CC(C)c1ccc(CC(=O)N2CCC2(C)C(=O)NS(=O)(=O)c2cccc(OC(F)F)c2)cc1 (stereo not drawn)	i	.	.	.	.	.	.
CCSC1=N/C(=C\c2ccc3c(c2)OCO3)C(=O)S1	i	3	-2	-25	4	.	.
CC1CC2(CCCCC2)Nc2c1ccc1ccccc21 (stereo not drawn)	+	2	-12	-12	-3	i	12*
CN1C(=O)N2CN(C3CCCCC3)CN3C(=O)N(C)C1C23 (stereo not drawn)	i	3	-11	33	0	i	0
CCOc1cc(C=C2C(=O)c3ccccc3C2=O)ccc1OCC(=O)Nc1ccc(C)cc1	+	-2	0	-107	113*	i	0
CCOC(=O)c1ccc(S(=O)(=O)N2CCC(C(=O)NCC3COc4ccccc4O3)CC2)cc1 (stereo not drawn)	i	.	.	-2	0	.	.
O=C(O)c1cc(NC(=O)C2CCCO2)cc(NC(=O)C2CCCO2)c1 (stereo not drawn)	+	-1	-1	-17	-1	i	0
Cc1ccc2nc(-c3ccc(O)cc3)oc2c1	i	1	0	17	-1	.	.
CN(CC(=O)Nc1ccccc1C(F)(F)F)C(=O)c1ccc(N2C(=O)CCC2=O)cc1	i	-1	-4	-1	-1	.	.
Cc1ccc(CCNC(=O)CCS(=O)(=O)c2cc3c(cc2C)NC(=O)CO3)cc1	i	-2	-2	4	-5	i	0
CC1(C)CN(CCc2ccccc2)C(=O)[C@H]1CC(=O)Nc1ccccc1	+	.	.	-4	-1	i	10*
CC(C)N1CCC(C)(C(=O)Nc2cccc3c2CCCC3)C1 (stereo not drawn)	i	.	.	.	.	.	.

Bioassay records from PubChem.
